Screening results: PubChem, National Center for Advancing Translational Sciences (NCATS)
Only some compounds are listed: those with a hit (about 19% of all), similar ones and a draw of the others.
HT1080NT lethal: kills 2HG-producing HT-1080-NT fibrosarcoma cells. Potency, µM (titrated, usually from 46.1 µM), for the others: at the top dose activity, negative = less viability, actives largely listed as cytotoxic. 360,000 tested, 1.6% active. AID 686970. HT-1080-NT fibrosarcoma viability, CellTiter-Glo ATP luminescence, 48 h;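 also: NT is the 2HG producing partner of a matched IDH1 knockdown line; 0% = DMSO-treated cells and -100% = media-only wells without cells; nearly all actives have a fitted effect of over 55% in size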
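Read-out is CellTiter-Glo luminescence after 10 minutes at room temperature, following 48 hours' compound treatment of HT-1080-NT cells (750 cells/well, RPMI, 5% FBS, 37 degrees C).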
TDP1 cell CPT: DT40-hTDP1 cell growth loss with CPT; chicken DT40 Tdp1-/-;hTDP1 cells + 20 nM CPT, ATP luminescence, 48 h; Potency, µM (highest dose often 46.2 µM), without a hit: at the highest dose activity change, negative = growth inhibition, usual class: inhibitors; 420,000 tested, 12% active; also: nearly all actives have a fitted effect of over 55% in size
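Cell growth measured by CellTiter-Glo luminescence after a minimum 48 h, 37 C compound exposure with 20 nM CPT in Tdp1-knockout DT40 cells stably expressing hTDP1, seeded 400/well; qHTS titration format.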
KB-V1 cytotox: KB-V1 MDR subline cytotoxicity; AID 1347076; Potency, µM (doses to about 46.1 µM), most hits filed as cytotoxic; KB-V1 MDR cells viability, CellTiter-Glo, 72 h; 400,000 tested, 3.4% active; also: nearly all actives have a fitted effect of over 60% in size
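Potencies derive from concentration-effect curves fitted to normalized luminescence (CellTiter-Glo) of KB-V1 cells treated for 72 h at 37 degrees C in phenol-red-free DMEM containing 10% FBS.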
KB-3-1 cytotox: kills parental KB-3-1 adenocarcinoma cells; Potency, µM (doses to about 46.1 µM), usual class: cytotoxic; AID 1347075; 400,000 tested, 1.4% active; KB-3-1 viability, CellTiter-Glo ATP luminescence, 72 h; also: nearly all actives have a fitted effect of over 60% in size
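72 h, 37 °C compound treatment of KB-3-1 parental cells; CellTiter-Glo added, 10 min, luminescence read. Data corrected against DMSO-only plates and normalized before curve fitting.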
DT40 TDP1 no CPT: qHTS for Inhibitors of human tyrosyl-DNA phosphodiesterase 1 (TDP1): qHTS in cells in absence of CPT; DT40 Tdp1-/- hTDP1 cells, no CPT, ATP luminescence, 48 h; Potency, µM (series often up to 46.2 µM), inactives show top-dose activity change, negative = growth inhibition, hits mostly inhibitors; 420,000 tested, 15% active; also: nearly all actives have a fitted effect of over 55% in size
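Seeded 400 DT40-hTDP1 cells/well (vehicle DMSO, no 20 nM CPT); pinned compounds; ≥48 hr at 37 °C; CellTiter-Glo luminescence as viability measure.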
HT1080 IDH1KD tx: HT-1080 IDH1 knockdown cell toxicity (counter line). HT-1080 IDH1 knockdown viability, ATP luminescence, 48 h. Potency, µM (titrated, usually from 46.1 µM), inactives show at the highest dose activity, negative = toxicity, actives largely listed as cytotoxic. 360,000 tested, 2% active;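 also: 0% = DMSO wells and -100% = cell-free medium wells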
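CellTiter-Glo luminescence after 48 h compound exposure at 37 degrees C of IDH1-knockdown HT-1080 cells in 5% FBS RPMI. %Activity scaled between DMSO wells and cell-free media wells, with curves fitted and assigned curve classes.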
* = called active by the depositor; i = inactive; ? = inconclusive; · = no result shown; [ ] = remark or other dose. Calls follow the shape of the dose curve; as a rule, active = well fitted curve in the direction sought with a large enough effect; inconclusive = small, poorly fitted or top-dose-only effect, or another doubt; inactive = no such curve, though single readings can be large; an effect the other way counts as inactive or inconclusive. Unless noted, % is scaled to controls: 0 for no effect and ±100 for the full control effect; potency is read from the fitted curve at half-maximal effect.

SMILES	HT1080NT lethal	TDP1 cell CPT	KB-V1 cytotox	KB-3-1 cytotox	DT40 TDP1 no CPT	HT1080 IDH1KD tx
O=C(NCc1ccccc1F)C1CCCN(C(=O)N2CCOc3ccccc32)C1 (configuration not stated)	·	-24%	i	i	?	·
Cc1ccc(OCC(=O)N(C)CC(=O)Nc2ccc(Cl)c(C(F)(F)F)c2)c([N+](=O)[O-])n1	-2%	?	i	?	?	-13%
COc1ccc(CNC(=O)Nc2ccc3c(c2)N(C)C(=O)c2ccccc2S3)cc1	·	?	·	·	21µM*	·
CC(=O)Nc1cccc(C(=O)NC2CCCc3c2cnn3-c2ccccc2F)c1 (configuration not stated)	11%	-2%	i	i	0%	16%
CCc1nnc(NC(=O)CSc2ncnc3scc(-c4ccc(C)cc4)c23)s1	5%	?	6.5µM*	i	?	4%
O=C(CSc1nc2cc(C(=O)O)ccc2c(=O)n1-c1ccc(F)cc1)Nc1ccc(F)c(F)c1F	-4%	-10%	i	i	-25%	-15%
Cc1ccc(S(=O)(=O)N(C)c2cc(S(=O)(=O)N3CCOCC3)c(C)cc2C)cc1	10%	-24%	?	i	?	6%
Cc1ccc(C)c(Cn2c(=O)n(-c3ccc(F)cc3)c(=O)c3sc4ccccc4c32)c1	·	?	?	i	-12%	·
CC[C@H]1OC(=O)[C@H](C)[C@@H](O[C@H]2C[C@@](C)(OC)[C@@H](O)[C@H](C)O2)[C@H](C)[C@@H](O[C@@H]2O[C@H](C)C[C@H](N(C)C)[C@H]2O)[C@](C)(O)C[C@@H](C)C(=O)[C@H](C)[C@@H](O)[C@]1(C)O	-13%	-26%	?	i	-7%	2%
COc1ccc(NC(=O)CSC2=Nc3ccccc3C3=NC(CC(=O)NCc4ccc(F)cc4)C(=O)N23)cc1 (configuration not stated)	·	-7%	i	i	-15%	·
CCN(CC)CCCNC(=O)CSc1c2c(nc3cc(Cl)ccc13)CCCC2	23µM*	8.2µM*	i	i	5.8µM*	23µM*
COCOCCn1cc(CN2CCS(=O)(=O)N(Cc3ccc(-c4ccc(OC)cc4)cc3)C(C)C2=O)nn1 (configuration not stated)	0%	21µM*	i	i	12µM*	1%
CCNc1ncc2nc(C)c(=O)n(-c3ccc(OC)cc3)c2n1	·	?	·	·	2.1µM*	·
Cc1cccc(C(=O)NCc2cn3cccc(C)c3n2)c1	·	-7%	·	·	2%	·
COc1ccccc1-c1noc(-c2ccccc2C(=O)Nc2cccnc2)n1	-7%	?	10µM*	i	?	-3%
Cc1nn(Cc2c(Cl)cccc2Cl)c(C)c1NC(=O)CCCn1nc([N+](=O)[O-])c(Cl)c1C	-2%	?	?	i	21µM*	-1%
CCOC(=O)c1cc(-c2ccccc2)n(-c2cccc(C(=O)NC(C)(C)C)c2)c1C	·	?	i	i	?	·
COc1ccc(CNC(=O)/C(C#N)=C2\N=C(NC(=O)c3cccs3)c3ccccc32)cc1	-1%	26µM*	i	i	?	-5%
CC(Oc1ccc2c3c(c(=O)oc2c1)CCCC3)C(=O)NCCN1CCOCC1 (configuration not stated)	1%	-25%	i	i	2%	1%
COc1ccc(C2C=C(c3ccc(C)cc3)Nc3c(C(=O)Nc4ccccc4)cnn32)cc1 (configuration not stated)	·	?	?	i	?	·
CC(C)(C)C(=O)Nc1ccc(C(=O)N/N=C/c2ccccc2OC(=O)c2ccc(Cl)cc2)cc1	-25%	5.2µM*	i	i	4.6µM*	?
O=C(Nc1ccc(Cl)cc1)N(Cc1nc2ccccc2c(=O)[nH]1)Cc1cccs1	-12%	?	?	i	21µM*	-18%
COc1ccc(CN(C)C(=O)c2sccc2-c2ccccc2)c(OC)c1	-13%	?	i	i	?	-18%
COCC1CCCN(Cc2ccc3c(c2)CN(C(=O)c2cn4ccc(C)cc4n2)CCO3)C1 (configuration not stated)	·	-11%[9.04 µM]	·	·	-17%	·
Cc1ccc(C(=O)Nc2cccc(NC(=O)c3cccs3)c2)c(C)c1	-7%	-67%	?	i	16µM*	-7%
SMILES	HT1080NT lethal	TDP1 cell CPT	KB-V1 cytotox	KB-3-1 cytotox	DT40 TDP1 no CPT	HT1080 IDH1KD tx
COCCNC(=O)c1cc(C)ccc1C	9%	-2%	i	i	-1%	30%
O=C(Cn1ncc2ccccc2c1=O)Nc1cccc(C(F)(F)F)c1	-15%	-2%	i	i	-22%	-22%
CC(=O)Nc1c(Br)cc2c(c1Br)Cc1cc(Br)ccc1-2	?	-28%	?	?	13µM*	?
CN(CCc1ccccc1)C(=O)c1ccc(NC(=O)Cc2cccc(NC(=O)C3CCN(C(=O)C4CCCCC4)CC3)c2)cc1	2%	?	?	i	21µM*	-14%
CCc1ccc(S(=O)(=O)/N=C2\C=C(Nc3ccc(O)cc3)C(=O)c3ccccc32)cc1	2.9µM*	4.1µM*	?	2.9µM*	3.3µM*	2.9µM*
CCC(C)NC(=O)c1ccc2nc(-c3ccco3)c(-c3ccco3)nc2c1 (configuration not stated)	·	16µM*	i	i	13µM*	·
Nc1ncnc2c1ncn2[C@@H]1O[C@H](CO)C[C@H]1O	-36%	8.2µM*	i	i	7.3µM*	-26%
CCN(CC)CCOC(=O)c1ccc(N/C=C(/C#N)c2nc(-c3ccc(OC)c(OC)c3)cs2)cc1	23µM*	-106%	i	i	4.6µM*	-20%
CN(C)S(=O)(=O)c1ccc2c(c1)N(CC(=O)N1CCN(c3cccc(Cl)c3)CC1)CCS2	·	·	?	i	·	·
CCN(CC)c1nc(N)c2c(N)nc3c(c2c1C#N)CC(c1ccccc1)O3 (configuration not stated)	-28%	?	21µM*	i	?	?
c1cc(C2OCCO2)cs1	0%	3%	i	i	-17%	1%
Cc1cccc(C)c1NC(=O)C(C1CC1)n1c(=O)c(-c2cc3ccccc3[nH]2)nc2ccccc21 (configuration not stated)	-4%	?	?	?	?	?
C#CCNC(=O)C[C@@H]1C[C@@]2(C(=O)OCC)CCC=C2N(Cc2cccc3ccccc23)C1=O	-2%	?	?	i	16µM*	5%
CCCCN(C=O)c1c(CC)nc2c(OCC(=O)c3ccc(F)cc3)cccn12	6%	?	i	i	?	2%
CCOC(=O)c1c(NC(=O)CN2CCCCC2)sc2c1CCC(C=O)=C2Cl	-4%	4µM*	i	i	3.5µM*	-22%
COc1ccc(/C=C2/N=C3CCCCCN3C2=O)cc1OC	9%	?	i	i	29µM*	7%
CCCCCn1c(=O)[nH]c2cc(C(=O)N3CCN(c4cccc(C)c4)C(C)C3)ccc2c1=O (configuration not stated)	·	21µM*	i	?	9.2µM*	·
